Among all 190,000 compounds or so, about 3,100 (1.6%) were called active. This is one part of a sample in which actives are shown more often than they occur. A number with no mark means an inactive call. Rule as the data show it: active = fold change above about 3.3; inconclusive = no clear call, values can overlap the other calls; inactive = below that.

This assay is described as follows: activators of NF-kB expression in neurons, primary screen, cell-based, HTS (AID 1239). Particulars: human neuronal cells, NF-kB reporter expression; at 12.5 µM; active compounds read high.
Regarding `COc1ccc2c3c(c(=O)oc2c1OCC(=O)C(C)(C)C)CCCC3`, the fold change is 1.12.
The value for `Cc1c(NC(=O)Nc2ccccc2)cccc1[N+](=O)[O-]` was 1.43; that for `Cc1ccc(N2CCN(C3=NC(=O)/C(=C\c4cccs4)S3)CC2)cc1` was 1.27.
The value for `C/C(=N/OC(=O)c1c(-c2c(F)cccc2Cl)noc1C)c1cnccn1` was 1.2; that for `CC(C)CC(=O)N/C(N)=N/c1nc2ccccc2s1` was 8.73 (active).
For `CNc1nccc(-c2ccc(Cl)cc2)c1C#N`, the fold change was 1.47.
The value for `COc1ccc(-c2noc(-c3cccc(OC)c3OC)n2)cc1OC` was 3.86 (active); that for `c1ccc(Nc2nc(-c3ccncc3)cs2)nc1` was 7.4 (active).
The value for `Cc1csc(NC(=O)Nc2ccccc2[N+](=O)[O-])n1` was 3.38 (active); that for `COC(c1ccccc1)c1nnc(CCC(=O)N2CCN(CCOc3ccccc3)CC2)o1` (stereo unspecified) was 1.23.
The value for `COc1cc(OC)cc(C(=O)OCC(=O)Nc2ccc(F)cc2F)c1` was 1.18; that for `O=C(Nc1nnc(CCc2ccccc2)s1)C1CCCO1` (stereo unspecified) was 1.38; that for `CNc1nc2c(C)cccn2c(=O)c1C=Nc1ccc(OC)cc1` was 1.61.
Consider `COc1ccc2nc(Nc3nc(-c4cc5ccccc5oc4=O)cs3)sc2c1`, for which the fold change was 1.2.
The value for `O=C(Nc1ccccc1)c1ccc2c(c1)OCO2` was 3.31 (active).
Turning to `COc1ccc(CCNC(=O)CC2SC(=Nc3cc(C)cc(C)c3)NC2=O)cc1OC` (stereo unspecified), the fold change was 0.95.
The value for `COc1ccc(N2CCN(c3ccc([N+](=O)[O-])cc3Cl)CC2)cc1` was 0.93; that for `COc1ccc(C(=O)Nc2ccc3c(c2)OCO3)cc1OC` was 2.06.
Turning to `C/C(=N\NC(=O)c1ccccc1C)c1ccc(N2CCOCC2)cc1`, the fold change was 1.09.
To `CCN1CCN(c2ccc([N+](=O)[O-])cc2C(=O)c2ccc(Cl)cc2)CC1` belongs 1.37.
Regarding `Cc1ccc(N(NC(=O)C(C)(C)O)C(=O)c2ccccc2)cc1C`, the fold change is 1.37.
The value for `O=[N+]([O-])c1cc(Br)c(O)c(/C=N/Nc2nc3ccccc3s2)c1` was 0.65.
In the case of `COc1ccccc1NC(=S)N1CCC(NC(=O)C23CC4CC(CC(C4)C2)C3)CC1`, the fold change is 0.97.
To `CN(C)c1ccc(C=C2C(=O)OC3(CCCC3)OC2=O)cc1` belongs 1.03.
To `CCOC(=O)/C(=N\Nc1ccccc1Cl)N(C)C1CCS(=O)(=O)C1` (stereo unspecified) belongs 0.99.
The value for `Cc1ccc(-c2csc(NC(=O)c3cccs3)n2)cc1` was 1.97.
With `Cc1cc(C)nc(NNC2=CC(=O)CC(C)(C)C2)n1`, the fold change is 1.06.
The value for `COc1cccc(-c2nc3cc(C)ccc3o2)c1` was 6.47 (active); that for `CCCCCc1ccc(-c2ccc(OCC)cc2)nc1` was 1.81; that for `COc1cc(NC(=O)c2cccs2)ccc1NC(=O)c1ccccc1Cl` was 0.87.
To `COc1ccc(OC)c(S(=O)(=O)NCCC(C)C)c1` belongs 1.13; to `COC(=O)Cc1ccc(Oc2ncc(C(F)(F)F)cc2Cl)cc1`, 1.13.
For the compound `Cc1ccc(-c2nn(-c3cccc(F)c3)cc2CNCCc2ccncc2)o1`, the fold change is 0.82.
The value for `O=c1c2c(nc3n1CCCCC3)sc1c(O)cccc12` was 4.86 (active); that for `Cc1c(NC(=O)CSc2nnnn2-c2ccc(C(=O)O)cc2)c(=O)n(-c2ccccc2)n1C` was 1.04.
To `Cc1cc(N)n2nc(-c3ccc(C(C)(C)C)cc3)cc2n1` belongs 5.07 (active); to `Cc1ccc(-n2cc3ccc([N+](=O)[O-])cc3n2)cc1`, 9.31 (active); to `O=C(Nc1ccc2c(c1)OCCO2)c1ccc(Cl)c(S(=O)(=O)N2CCCCC2)c1`, 0.9.
To `O=C(O)/C=C/c1cn(Cc2ccccc2)nc1-c1cccs1` belongs 1.06; to `CCOC(=O)CCNC(=O)N1CCCC(C(=O)c2ccccc2SC)C1` (stereo unspecified), 1; to `O=C(O)c1ccccc1-c1ccccc1C(=O)NCc1cccnc1`, 1.16.
Turning to `CC1CC(C)CN(S(=O)(=O)c2ccc(C(=O)NN3CCOCC3)cc2)C1` (stereo unspecified), the fold change was 1.27.
On to `N/C(=N\OC(=O)/C=C/c1ccccc1)c1ccc(Br)cc1`, for which the fold change is 1.46.
The value for `CCSc1ccccc1C(=O)Nc1ccc2c(c1)OCO2` was 1.88.
Take `COc1cc(C(=O)OCc2ccc([N+](=O)[O-])cc2)cc(OC)c1OC`: the fold change was 1.05.
The value for `NC(=O)COC(=O)/C=C/c1ccc2ccccc2n1` was 0.97.
As to `CC(C)(C)[Si](OCC[C@@H]1C[C@@]1(C)[C@@H](NP(=O)(c1ccccc1)c1ccccc1)c1ccccc1)(c1ccccc1)c1ccccc1`, the fold change was 3.34 (active).
The value for `N/C(=N\OC(=O)Cc1ccccc1[N+](=O)[O-])c1ccc(Br)cc1` was 1.12; that for `CC1CCN(S(=O)(=O)c2ccc3ncn(CC(=O)N(C)C4CCCCC4)c(=O)c3c2)CC1` was 0.79.
To `CCCCCCCCC(=O)NCCOc1ccccc1` belongs 1.12; to `COc1ccc(OC)c(C(=O)CSc2nnc(-c3cccs3)o2)c1`, 1.11; to `Cc1cc(OCC(=O)NC2CCN(C)CC2)ccc1[N+](=O)[O-]`, 0.99.
To `NC(N)=Nc1nc2ccc(Br)cc2c(=O)[nH]1` belongs 3.87 (active).
Regarding `COc1ccccc1CNC(=O)c1ccc(SC)cc1OC`, the fold change was 1.42.
For the compound `COc1ccc(C(=O)NC2CCN(C(=S)NCCc3ccccc3)CC2)cc1`, the fold change was 0.91.
The value for `O=C(NCc1cccnc1)c1nc(-c2cccs2)no1` was 1.23; that for `COc1ccccc1C1C2=C(COC2=O)Nc2cc3c(cc21)OCO3` (stereo unspecified) was 1.19; that for `O=C(Cc1ccc([N+](=O)[O-])cc1)N/N=C/c1ccco1` was 1.05.
On to `O=C(Nc1ccc2c(c1)OCCO2)C1CCCN(c2ncccn2)C1` (stereo unspecified), for which the fold change is 4.28 (active).
The value for `O=C(Cc1nn[nH]n1)NCCC1=CCCCC1` was 1.18.
The value for `COc1ccc(-c2ccc(CCC(=O)O)n2-c2ccc(O)cc2)cc1` was 0.84.
To `CCN=c1sc(C(=O)Nc2ccccc2)c(C)n1CC` belongs 1.3.
For `O=C(CN1CCCCC1)Nc1ccccc1Cl`, the fold change is 1.2.
As for `CNC(=O)CSc1nnnn1-c1ccc(C)cc1C`, the fold change was 1.23.
Regarding `CCOC(=O)CSc1nnc(-c2ccc([N+](=O)[O-])cc2)o1`, the fold change was 1.11.
The value for `CCOc1cc(C(=O)N2CCc3cc(OC)c(OC)cc3C2)ccc1OC(F)F` was 4.22 (active).

The values are drawn from PubChem BioAssay AID1239 (SRMLSC, 2008).
